Results from PubChem BioAssay AID1117273 (Broad Institute, 2014).
Unmarked numbers belong to inactive results. No rule for the calls is given here.

Test: inhibitors of orthopox early gene expression, dose response, cell-based, single fluorophore reporter, dry powder (AID 1117273)
Conditions: orthopoxvirus-infected cells, early gene fluorescent reporter; at 10 µM; stronger effect = higher value

SMILES	inhibition [%]
C[C@@H](O)C#Cc1ccc2c(c1)O[C@@H](CN(C)Cc1ccc(-c3ccccc3Cl)cc1)[C@@H](C)CN([C@@H](C)CO)S2(=O)=O	59.3
C[C@@H](O)C#Cc1ccc2c(c1)O[C@@H](CN(C)Cc1ccc(-c3ccc(Cl)cc3)cc1)[C@@H](C)CN([C@@H](C)CO)S2(=O)=O	17.2
COc1ccccc1-c1ccc(CN(C)C[C@@H]2Oc3cc(C#C[C@@H](C)O)ccc3S(=O)(=O)N([C@@H](C)CO)C[C@@H]2C)cc1	-12.9
Cc1ccc(-c2ccc(CN(C)C[C@@H]3Oc4cc(C#C[C@@H](C)O)ccc4S(=O)(=O)N([C@@H](C)CO)C[C@@H]3C)cc2)cc1	32.5
C[C@@H](O)C#Cc1ccc2c(c1)O[C@@H](CN(C)Cc1ccc(-c3cccc(Cl)c3)cc1)[C@@H](C)CN([C@@H](C)CO)S2(=O)=O	48.5
Cc1ccccc1-c1ccc(CN(C)C[C@@H]2Oc3cc(C#C[C@@H](C)O)ccc3S(=O)(=O)N([C@@H](C)CO)C[C@@H]2C)cc1	63.3
Cc1cccc(-c2ccc(CN(C)C[C@@H]3Oc4cc(C#C[C@@H](C)O)ccc4S(=O)(=O)N([C@@H](C)CO)C[C@@H]3C)cc2)c1	48
